Consider 14 compounds from PubChem BioAssay.

Test [1] concerns Plasmodium falciparum Sir2 (PF13_0152, Sir2A). As to the kind of experiment: Plasmodium falciparum Sir2A binding compounds – biochemical, small-molecule microarray, 635 nm fluorescence, primary screen (AID 1098).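 Further: score merges spot fluorescence intensity with its signal-to-noise ratio.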 The settings on record: fluorescence 635 nm, higher = more signal.
The nature of test [2]: probe aDKK1 binding to arrayed compounds – biochemical, biotinylated probe, 635/667 nm fluorescence, primary screen (AID 1099).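 Further: score merges 667nm spot fluorescence with signal to noise across triplicate slides; reference of the scale not given here.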 The conditions noted are these: small-molecule microarray, higher = more signal.
Test [3] can be described thus: probe aCHRDL2 binding to arrayed compounds – biochemical, biotinylated probe, 635/667 nm fluorescence, primary screen (AID 1100). The settings on record: small-molecule microarray, higher = more signal.
A short description of test [4]: change in splice reporter luminescence, either direction, cell-based, HEK293, spliceosome inhibition project, primary screen (AID 1101).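 Further: HEK293 cells carrying a splicing-competent luciferase reporter gene; test concentration not given here.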 The conditions noted are these: HEK293 splicing luciferase reporter, 24 h, higher = more signal, called active from +8 up or from −8 down. On the technique in general: Reporter assays use an easily measured gene product as a stand-in for the process of interest.

Test [5] deals with Fibroblast growth factor 10 (Homo sapiens) (UniProt O15520). As to the kind of experiment: compounds binding fibroblast growth factor 10 – biochemical, small-molecule microarray, 635 nm fluorescence, primary screen (AID 1102). The conditions noted are these: FGF10 binding, fluorescence 635 nm, higher = more signal.
Chain of Fibroblast growth factor 10 (Homo sapiens) (O15520 whole entry, looked up): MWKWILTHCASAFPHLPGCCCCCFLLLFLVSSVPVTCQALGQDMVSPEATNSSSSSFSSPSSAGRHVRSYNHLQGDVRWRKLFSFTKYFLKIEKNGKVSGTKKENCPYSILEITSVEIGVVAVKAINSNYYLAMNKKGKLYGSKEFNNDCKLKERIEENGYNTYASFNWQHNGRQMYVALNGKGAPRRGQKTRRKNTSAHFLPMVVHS
In test [6] the test system is glycogen synthase kinase-3 (GSK3A per assay name; protocol says GSK3B). As to the kind of experiment: compounds binding glycogen synthase kinase-3 – biochemical, small-molecule microarray, 635 nm fluorescence, GSK3A, primary screen (AID 1103). Further: the record names both GSK3A and GSK3B. The conditions noted are these: fluorescence 635 nm, higher = more signal.
In test [7] the target is Epidermal growth factor receptor (Homo sapiens) (UniProt P00533). Briefly: compounds binding epidermal growth factor receptor – biochemical, small-molecule microarray, 635 nm fluorescence, primary screen (AID 1104).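 Further: score merges 667 nm emission intensity with spot signal to noise over triplicate slides.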 The conditions noted are these: EGFR binding, higher = more signal.
Chain of Epidermal growth factor receptor (Homo sapiens) (P00533 whole entry, looked up): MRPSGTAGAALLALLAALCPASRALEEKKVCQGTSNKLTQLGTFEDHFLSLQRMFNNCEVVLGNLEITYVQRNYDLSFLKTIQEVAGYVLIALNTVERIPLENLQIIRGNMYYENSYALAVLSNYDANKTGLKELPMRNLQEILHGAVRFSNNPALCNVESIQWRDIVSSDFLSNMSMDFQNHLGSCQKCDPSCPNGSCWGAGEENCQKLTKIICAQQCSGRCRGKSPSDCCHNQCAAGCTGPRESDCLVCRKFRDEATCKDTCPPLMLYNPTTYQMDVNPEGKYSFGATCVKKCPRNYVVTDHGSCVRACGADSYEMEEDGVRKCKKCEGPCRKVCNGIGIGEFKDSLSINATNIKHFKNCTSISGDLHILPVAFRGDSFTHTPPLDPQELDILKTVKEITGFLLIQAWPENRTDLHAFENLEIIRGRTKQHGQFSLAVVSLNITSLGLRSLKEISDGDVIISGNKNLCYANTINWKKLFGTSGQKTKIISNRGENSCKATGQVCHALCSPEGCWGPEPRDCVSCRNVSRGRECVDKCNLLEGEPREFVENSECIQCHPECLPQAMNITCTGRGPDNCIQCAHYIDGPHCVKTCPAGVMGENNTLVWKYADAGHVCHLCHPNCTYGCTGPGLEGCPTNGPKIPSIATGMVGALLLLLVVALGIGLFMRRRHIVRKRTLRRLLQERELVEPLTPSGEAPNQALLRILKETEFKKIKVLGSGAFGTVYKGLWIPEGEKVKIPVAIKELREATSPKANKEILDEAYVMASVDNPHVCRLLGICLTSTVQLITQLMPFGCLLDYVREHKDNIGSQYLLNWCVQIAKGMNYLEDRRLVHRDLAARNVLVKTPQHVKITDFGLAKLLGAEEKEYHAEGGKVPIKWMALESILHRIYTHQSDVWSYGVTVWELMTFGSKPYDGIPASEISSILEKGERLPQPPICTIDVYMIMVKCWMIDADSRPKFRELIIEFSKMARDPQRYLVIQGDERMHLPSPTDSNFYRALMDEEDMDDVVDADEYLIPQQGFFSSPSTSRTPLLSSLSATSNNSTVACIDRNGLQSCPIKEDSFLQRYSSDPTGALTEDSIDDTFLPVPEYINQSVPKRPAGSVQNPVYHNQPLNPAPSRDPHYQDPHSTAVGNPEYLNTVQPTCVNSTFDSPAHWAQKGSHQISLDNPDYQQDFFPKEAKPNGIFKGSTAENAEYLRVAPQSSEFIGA
Test [8] addresses Follistatin-related protein 3 (Homo sapiens) (UniProt O95633). As to the kind of experiment: compounds binding follistatin-related protein 3 – biochemical, small-molecule microarray, 635 nm fluorescence, primary screen (AID 1105).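 Further: score merges emission near 667 nm and signal to noise per printed spot across three slides.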 The settings on record: FSTL3 binding, higher = more signal.
The target of test [9] is Dickkopf-related protein 1 (Homo sapiens) (UniProt O94907). Briefly: small molecules binding DKK1 protein – biochemical, small-molecule microarray, 635 nm fluorescence scan, primary screen (AID 1106).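 Further: score merges emission near 667 nm with signal to noise over three replicate slides.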 The settings on record: higher = more signal.
Chain of Dickkopf-related protein 1 (Homo sapiens) (O94907 whole entry, looked up): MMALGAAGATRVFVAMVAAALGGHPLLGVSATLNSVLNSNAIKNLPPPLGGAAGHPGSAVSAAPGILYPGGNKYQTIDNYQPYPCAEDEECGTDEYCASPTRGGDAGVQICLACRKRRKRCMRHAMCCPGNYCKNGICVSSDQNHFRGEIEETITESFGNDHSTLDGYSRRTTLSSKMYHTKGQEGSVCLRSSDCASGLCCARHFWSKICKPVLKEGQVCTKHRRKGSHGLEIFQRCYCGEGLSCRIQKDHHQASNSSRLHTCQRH
Test [10] deals with Inhibin beta A chain (activin A). As to the kind of experiment: small molecules binding activin A – biochemical, small-molecule microarray, 635 nm fluorescence scan, primary screen (AID 1107).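 Further: mouse activin A protein probed at 4.33 µg/mL on printed slides; score merges bound-protein fluorescence near 667 nm with spot signal-to-noise.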 The conditions noted are these: INHBA, higher = more signal.

The source made the active and inactive calls.

Chain of Follistatin-related protein 3 (Homo sapiens) (O95633 whole entry, looked up): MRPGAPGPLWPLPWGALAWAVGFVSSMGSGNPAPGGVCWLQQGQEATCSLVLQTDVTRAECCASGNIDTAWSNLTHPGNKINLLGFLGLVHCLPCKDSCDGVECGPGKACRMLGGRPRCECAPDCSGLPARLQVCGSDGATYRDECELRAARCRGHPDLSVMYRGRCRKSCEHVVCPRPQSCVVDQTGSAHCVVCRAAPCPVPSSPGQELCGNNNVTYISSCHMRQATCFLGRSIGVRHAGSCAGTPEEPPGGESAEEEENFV

As for `CC(C)C(=C=CC[C@H](O)c1cccc(OCCO)c1)C[C@H](O)c1cc(Cl)cc(Cl)c1O`, the composite z-score in [1] is 0.507; in [2], -0.217; in test [3], 0.0419; in test [5], 1.43; in [6] it was 0.0728; in test [7], -0.388. Besides, the composite z-score is 0.544 in test [8], -0.0693 in test [9] and 0.346 in [10]. Moreover, in [4], the z-score was -0.747 (inactive).
As for `CCCCCCc1nc(C2CC2)cc2c1[Si](C(C)C)(C(C)C)O[C@H]2c1ccccc1`, the composite z-score is 0.454 in [1]; -0.312 in test [2]; -0.191 in test [3]; 0.402 in [5]; -0.213 in [6]; 0.341 in [7]. In addition, the composite z-score was 0.274 in test [8], 0.546 in test [9] and 0.741 in [10]. The z-score in [4] was 0.214 (inactive).
For the compound `O=C1O[C@@H](c2ccccc2)[C@@H](c2ccccc2)N2[C@@H](c3ccc(OCCO)cc3)[C@]3(C(=O)Nc4ccccc43)[C@@H](C(=O)O)[C@H]12`, the composite z-score is 0.327 in [1]; -0.483 in test [2]; 0.273 in test [3]; 0.119 in [5]; -0.739 in [6]; -0.38 in test [7]. Further, the composite z-score in test [8] was -0.415; in test [9] it was -0.32; in test [10] it was 0.758. Also, the z-score in test [4] was -0.715 (inactive).
Consider `CCOC(=O)C[C@H]1[C@H](OC(=O)c2ccccc2-c2ccccc2)[C@@H](NC(=O)c2ccc(-c3ccccc3)cc2)c2cc(OCCCO)ccc2N1C(=O)c1ccc2ccccc2n1`, for which the composite z-score in test [1] was 0.533; in [2] it was -0.293; in test [3] it was -0.0904; in [5], 0.948; in [6], 0.749; in [7], 0.247. Further, the composite z-score in [8] is 0.749; in test [9] it was 0.204; in test [10], 0.392. The z-score in test [4] was 0.224 (inactive).
On to `C=C(C)[C@@H]1CC=C(C(O)C2C=CC3C(=O)N(c4ccccc4)C(=O)C3N2Nc2ccccc2F)CC1` (stereo not given in full), for which the composite z-score in test [1] worked out at 1.15; in test [2], 0.671; in test [3], 0.972; in [5], 1.08; in test [6] it was 1.3; in test [7], 0.662. Further, the composite z-score in test [8] is 1.42; in test [9], -0.112; in test [10], 0.725. The z-score in [4] was 0.869 (inactive).
Regarding `C=CCOC(=O)[C@H]1[C@@H]2C(=O)O[C@@H](c3ccccc3)[C@@H](c3ccccc3)N2[C@@H](c2ccc(OCCOC(=O)[C@@H]3C[C@@H]4C(=O)N5CCC[C@H]5C(=O)N4[C@@H]3c3ccc(O)cc3)cc2)[C@]12C(=O)Nc1ccc(I)cc12`, the composite z-score in [1] is 0.637; in test [2], -0.102; in test [3] it was 0.357; in [5], 0.53; in test [6], 0.195; in test [7] it was 0.482. The composite z-score in [8] is 0.594; in test [9] it was 1.39; in test [10] it was 0.372. Also, the z-score in test [4] was 0.431 (inactive).
Consider `C[C@]1(C(=O)NC2CC2)c2ccccc2C(=O)N(Cc2ccccc2)[C@H]1c1ccc(CO)cc1`, for which the composite z-score in [1] is 1.13; in test [2] it was 0.432; in test [3], 0.951; in test [5] it was -1.01; in test [6], -0.84; in test [7], -1.12. In addition, the composite z-score in [8] is -0.761; in test [9], -0.594; in [10] it was -0.0478. The z-score in test [4] is -0.502 (inactive).
In the case of `COCCOC(=O)N1C(=O)[C@@]2(c3ccccc31)[C@H](C(=O)N1CCN(c3ncccn3)CC1)[C@H]1C(=O)O[C@H](c3ccccc3)[C@H](c3ccccc3)N1[C@@H]2c1ccc(O)cc1`, the composite z-score in [1] stood at 1.59; in test [2], 0.184; in [3], 0.573; in [5], 0.745; in test [6] it was 0.53; in test [7] it was 0.0611. For the same compound, the composite z-score was -0.11 in test [8], 0.278 in test [9] and -0.66 in test [10]. The z-score in [4] is 0.554 (inactive).
For the compound `O=C1N(Cc2ccccc2)c2ccccc2[C@@H]2OC(c3ccc(OCCCO)cc3)=N[C@]12Cc1ccccc1`, the composite z-score was determined as 0.959 in test [1]; 0.659 in [2]; 1 in test [3]; 0.504 in test [5]; 0.852 in [6]; 0.224 in [7]. Further, the results for the composite z-score in test [8], in [9] and in [10] were 0.61, 0.0877 and 1.13, respectively. Also, the z-score in test [4] was -0.0483 (inactive).
Consider `C=CCOC(=O)[C@H]1[C@@H]2C(=O)O[C@@H](c3ccccc3)[C@@H](c3ccccc3)N2[C@@H](c2ccc(OCCOC(=O)[C@@H]3C[C@@H]4C(=O)N[C@@H](CCCCNC(C)=O)C(=O)N4[C@@H]3c3ccc(O)cc3)cc2)[C@]12C(=O)Nc1ccc(I)cc12`, for which the composite z-score in test [1] amounted to 0.95; in [2], 0.0153; in [3], 0.127; in [5], 1.33; in test [6], 1.27; in [7], 1.08. In addition, the results for the composite z-score in test [8], in test [9] and in [10] were 1.3, 0.789 and 0.732, respectively. In test [4], the z-score was -0.151 (inactive).
On to `COC(=O)c1cn(C[C@@H](Cc2ccccc2)NC(=O)N[C@H](CO)CCc2oc(C(C)=O)c(C(=O)OC)c2C(=O)OC)nn1`, for which the composite z-score in [1] was 0.741; in test [2], 0.067; in test [3] it was -0.255; in test [5], 0.738; in test [6], 0.895; in [7], 0.452. In addition, the composite z-score in test [8] is 1.4; in test [9], 0.894; in test [10], -0.293. In addition, the z-score in test [4] was 0.138 (inactive).
On to `CCOC(=O)C[C@H]1[C@H](OC(=O)Cc2ccc3c(c2)OCO3)[C@@H](NC(=O)CC(C)C)c2cc(OCCCO)ccc2N1C(=O)Cc1ccc(OC)cc1`, for which the composite z-score was -0.25 in test [1]; -0.283 in test [2]; -0.0563 in [3]; 0.139 in [5]; 0.0308 in [6]; -0.0638 in test [7]. For the same compound, the results for the composite z-score in test [8], in [9] and in [10] were -0.0495, 0.0009 and 0.26, respectively. Moreover, the z-score in test [4] is -1.86 (inactive).
For `O=C(NCc1ccccc1)[C@@H]1c2ccccc2C(=O)N(Cc2ccccc2C(F)(F)F)[C@H]1c1ccc(CO)cc1`, the composite z-score is 1.61 in test [1]; -0.299 in test [2]; 0.752 in test [3]; 0.112 in test [5]; -0.076 in test [6]; -0.406 in test [7]. The figures for the composite z-score in [8], in [9] and in test [10] were -0.45, -1.09 and 0.212, respectively. The z-score in [4] was -0.452 (inactive).
Take `COC(=O)[C@@]1(Cc2ccc(F)cc2)[C@H]2c3cc(C(=O)N(C)C)n(CCc4ccc(O)c(OC)c4)c3C[C@H]2CN1C(=O)c1ccccc1`: the composite z-score in test [1] came out at 0.0736; in test [2], 2.29; in [3], 0.884; in test [5], 1.05; in test [6], 0.776; in test [7] it was 1.45. In addition, the composite z-score in test [8] worked out at 0.62; in [9], 0.399; in [10] it was 0.366. Moreover, in [4], the z-score was 0.655 (inactive).
